Results on 30 compounds are retold here after PubChem BioAssay.

A short description of this assay: EMT-state selective cytotoxicity in co-culture – imaging, PC-3E GFP, TEM4-18 mCherry, primary screen (AID 1345086).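 On all read-outs here: cells exposed to compound for 72 h before imaging.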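 On red/green cell ratio (normalised): normalised mesenchymal count divided by normalised epithelial count so high means epithelial killing.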 As to conditions: PC-3E GFP / TEM4-18 mCherry co-culture, imaging cell counts, at 1 µM; for red/green cell ratio (normalised): actives lie on both sides, counts scaled to control wells, 1 = unselective.
Where [1] appears, read: measured here: epithelial PC-3E GFP cell survival.
Setting [2] is: measured here: mesenchymal TEM4-18 mCherry cell survival.

Activity calls are given as the source filed them.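 How the source made its calls: active means compounds killing one labelled cell type while sparing the other, by normalised counts and ratio limits, not self-fluorescent; inactive means the rest.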

Regarding `COc1c(N2CC[C@@H](CN)C2)c(F)cc2c(=O)c(C(=O)O)cn(Cc3ccc4ccccc4c3)c12`, the red/green cell ratio (normalised) is 1.09 (inactive). In addition, the normalised cell number under setting [1] worked out at 0.86. The normalised cell number under setting [2] was found to be 0.93.
On to `C[C@@H]1C(=O)NC(Cc2ccccc2)C(=O)N2CCCC[C@H]2C(=O)O[C@H]([C@@H](C)CCCC[C@@H](C)O)C[C@H]1O` (stereo not given in full), for which the red/green cell ratio (normalised) was 0.9 (inactive). Besides, under setting [1], the normalised cell number came out at 1.03. Under setting [2], this compound displayed a normalised cell number of 0.93.
As for `CC(CC(=O)N1CCOC1=O)N1C(=S)SC[C@H]1c1ccccc1` (stereo not given in full), the red/green cell ratio (normalised) is 0.8 (inactive). Under setting [1], this compound had a normalised cell number of 1.08. In addition, the normalised cell number under setting [2] was 0.87.
Turning to `O=c1c(O)cc([C@H]2Oc3cc(O)cc(O)c3C[C@H]2O)cc2c([C@H]3Oc4cc(O)cc(O)c4C[C@@H]3O)cc(O)c(O)c12`, the red/green cell ratio (normalised) is 0.92 (inactive). For the same compound, the normalised cell number under setting [1] turned out to be 1.03. This compound displayed a normalised cell number under setting [2] of 0.95.
With `CCCCC/C=C/C1=C(CO)[C@H](O)[C@H]2O[C@H]2[C@@H]1O`, the red/green cell ratio (normalised) was 1 (inactive). Under setting [1], this compound registered a normalised cell number of 1.08. The same compound registered a normalised cell number under setting [2] of 1.08.
In the case of `COC(=O)C[C@@H]1C2(C)C(=O)C3CC4(OC3(O)C1(C)C)C1=CC(=O)O[C@@H](c3ccoc3)[C@]1(C)CCC42` (stereo not given in full), the red/green cell ratio (normalised) is 1.06 (inactive). In addition, under setting [1], the normalised cell number was found to be 0.91. The compound further showed a normalised cell number under setting [2] of 0.96.
For the compound `CC1(C)C2CCC1(C)C(O)C2` (stereo not given), the red/green cell ratio (normalised) is 1.2 (inactive). Under setting [1], this compound registered a normalised cell number of 0.75. The same compound came in with a normalised cell number under setting [2] of 0.9.
In the case of `C[C@@H]1CC[C@@]23CCC4(C)[C@@](C=CC5[C@@]6(C)CCC(=O)C(C)(C)C6CC[C@]54C)(OC2=O)C3[C@H]1C` (stereo not given in full), the red/green cell ratio (normalised) was 1.03 (inactive). Moreover, under setting [1], the normalised cell number stood at 0.95. Further, under setting [2], the normalised cell number was determined as 0.98.
With `NCCC[C@H](N)CC(=O)NC1CNC(=O)[C@H]([C@H]2C[C@H](O)N=C(N)N2)NC(=O)/C(=C/NC(N)=O)NC(=O)[C@H](CO)NC(=O)[C@H](CO)NC1=O` (stereo not given in full), the red/green cell ratio (normalised) was 0.82 (inactive). For the same compound, the normalised cell number under setting [1] turned out to be 1.24. Moreover, the normalised cell number under setting [2] came out at 1.02.
Consider `C[C@@]1(N)CCCCCN(c2c(F)cc3c(=O)c(C(=O)O)cn(C4CC4)c3c2Cl)C1`, for which the red/green cell ratio (normalised) was 1.03 (inactive). Under setting [1], this compound had a normalised cell number of 0.97. Under setting [2], the normalised cell number was 1.
For `CC(=O)O[C@H]1C[C@@H](OC(C)=O)C(C)(C)C2C[C@@H](OC(C)=O)[C@]3(C)C(CC[C@@]4(C)[C@H](c5ccoc5)OC(=O)[C@H]5O[C@]543)[C@]21C` (stereo not given in full), the red/green cell ratio (normalised) is 1.1 (inactive). This compound had a normalised cell number under setting [1] of 0.93. Under setting [2], this compound displayed a normalised cell number of 1.02.
As to `O=C1C=CC2=C3c4cc(O)c(O)cc4C[C@@]3(O)COC2=C1`, the red/green cell ratio (normalised) was 1.29 (inactive). Also, the normalised cell number under setting [1] worked out at 1.07. This compound also registered a normalised cell number under setting [2] of 1.38.
Taken in the same sequence, the figures for `c1ccc(OCC2CCNC2)cc1` (stereo not given) were 0.83 (inactive), 1.17 and 0.97.
With `CC(C)(C)OC(=O)NCCCC(NC(=O)C(Cc1ccccc1)NC(=O)OC(C)(C)C)C(=O)O` (stereo not given), the red/green cell ratio (normalised) is 0.88 (inactive). The compound also showed a normalised cell number under setting [1] of 1.24. The normalised cell number under setting [2] was 1.1.
In the case of `CC(=C\C(=O)O)/C=C(\C)C[C@H](C)CCCC[C@H]1OC(=O)[C@@H]1CO`, the red/green cell ratio (normalised) is 1 (inactive). The compound also returned a normalised cell number under setting [1] of 0.95. Under setting [2], this compound came in with a normalised cell number of 0.95.
Consider `CCCCCCCCC[C@H]1O[C@]2(O)CC[C@H](O)[C@]2(O)[C@@H]1O`, for which the red/green cell ratio (normalised) is 0.97 (inactive). Besides, the normalised cell number under setting [1] turned out to be 0.93. In addition, under setting [2], the normalised cell number amounted to 0.91.
With `CO/N=C1/C[C@]2(C[C@@H]3C[C@@H](C/C=C(\C)C[C@@H](C)/C=C/C=C4\COC5[C@H](O)C(C)=C[C@@H](C(=O)O3)[C@]45O)O2)O[C@H](/C(C)=C/C(C)C)[C@H]1C` (stereo not given in full), the red/green cell ratio (normalised) was 1.32 (inactive). This compound returned a normalised cell number under setting [1] of 1. Under setting [2], this compound displayed a normalised cell number of 1.32.
As for `CC/C=C\[C@H](O)[C@H](O)C1=C(C)C(=O)[C@]2(O1)C(=O)N[C@@](OC)(C(=O)c1ccccc1)[C@@H]2O`, the red/green cell ratio (normalised) was 1.21 (inactive). Under setting [1], this compound came in with a normalised cell number of 0.79. For the same compound, the normalised cell number under setting [2] was determined as 0.95.
As for `CC(C)CCCC(C)C1CCC2C3CC[C@H]4C[C@@H](O)CC[C@]4(C)C3CC[C@]12C` (stereo not given in full), the red/green cell ratio (normalised) was 1.05 (inactive). The normalised cell number under setting [1] was found to be 1.04. Under setting [2], this compound yielded a normalised cell number of 1.1.
Turning to `CC(=O)O[C@@H]1CC2C(C)(C)C(=O)CC[C@]2(C)C2CC[C@@]3(C)[C@H](c4ccoc4)OC(=O)C4OC43[C@@]21C` (stereo not given in full), the red/green cell ratio (normalised) was 1.03 (inactive). Moreover, under setting [1], the normalised cell number is 0.94. Moreover, the normalised cell number under setting [2] came out at 0.97.
`COc1cc(/C=C/C(=O)O)cc(OC)c1`: the red/green cell ratio (normalised) was 1.01 (inactive). This compound gave a normalised cell number under setting [1] of 0.91. In addition, under setting [2], the normalised cell number came out at 0.93.
Turning to `O=C(O)C(O)C(O)C(O)C(O)C(=O)O` (stereo not given), the red/green cell ratio (normalised) was 1.01 (inactive). This compound had a normalised cell number under setting [1] of 1.04. This compound had a normalised cell number under setting [2] of 1.05.
In the case of `CC[C@@H]1OC(=O)c2c(OC)cc(=O)oc21`, the red/green cell ratio (normalised) was 1.1 (inactive). Besides, under setting [1], the normalised cell number came to 1.01. The normalised cell number under setting [2] was determined as 1.11.
As to `Cc1cc(O)c2c(c1)Cc1cccc(O)c1C2=O`, the red/green cell ratio (normalised) is 0.94 (inactive). In addition, under setting [1], the normalised cell number amounted to 1.28. Under setting [2], the normalised cell number came out at 1.2.
Consider `CC(C)CC1OC23SCC(c4ccccc4)N2C(=O)C1C(C)S3` (stereo not given), for which the red/green cell ratio (normalised) was 0.8 (inactive). The normalised cell number under setting [1] amounted to 1.19. Also, the normalised cell number under setting [2] was 0.96.
Taken in the same sequence, the figures for `C[C@@H]1CC[C@H]2C(C)(C)C3CC12CC[C@@]3(C)O` (stereo not given in full) were 0.98 (inactive), 0.93 and 0.91.
Regarding `O=C(O)c1c(Cl)nc(Cl)c2ccccc12`, the red/green cell ratio (normalised) is 1.02 (inactive). In addition, the normalised cell number under setting [1] turned out to be 0.97. This compound had a normalised cell number under setting [2] of 0.99.
Taken in the same sequence, the figures for `OCCN1C[C@H](O)[C@@H](O)C(O)C1CO` (stereo not given in full) were 1.19 (inactive), 1.01 and 1.21.
Regarding `O=C1CCC[C@@H](N2C(=S)OC[C@H]2c2ccccc2)C1`, the red/green cell ratio (normalised) was 0.91 (inactive). Under setting [1], this compound had a normalised cell number of 1.1. The normalised cell number under setting [2] was 1.01.
`COc1cc(C(=O)O)cc(OC)c1O`: the red/green cell ratio (normalised) was 1.08 (inactive). The compound further displayed a normalised cell number under setting [1] of 1. This compound displayed a normalised cell number under setting [2] of 1.07.
